39 compounds from PubChem BioAssay AID651599 (National Center for Advancing Translational Sciences (NCATS), 2012) can be followed below.

The structures appear in SMILES notation. Records with an inconclusive call do not appear. A call without a number means that no potency is given here. Activity calls are given as the source filed them. The call rests on the fitted dose curve; in most records, active means well fitted inhibition curve with a large enough effect; inconclusive means small, poorly fitted or top-dose-only effect; inactive means no such curve, though single readings can be large or run the other way.
Potency means the concentration at half of the fitted maximal effect.

Tumor susceptibility gene 101 protein (Homo sapiens), sequence (Q99816 whole entry, looked up, the tested form may be a part): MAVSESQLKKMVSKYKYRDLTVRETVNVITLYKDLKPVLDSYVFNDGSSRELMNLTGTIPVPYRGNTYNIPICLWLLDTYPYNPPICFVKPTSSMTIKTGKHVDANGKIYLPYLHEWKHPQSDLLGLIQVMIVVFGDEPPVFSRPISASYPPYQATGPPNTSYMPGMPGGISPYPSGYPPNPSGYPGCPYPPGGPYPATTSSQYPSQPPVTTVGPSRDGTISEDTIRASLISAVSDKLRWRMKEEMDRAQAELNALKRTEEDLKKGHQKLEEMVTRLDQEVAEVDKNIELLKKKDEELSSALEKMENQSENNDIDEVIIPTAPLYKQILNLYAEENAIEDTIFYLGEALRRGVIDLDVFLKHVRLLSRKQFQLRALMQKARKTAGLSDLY

This assay has as its target Tumor susceptibility gene 101 protein (Homo sapiens) (UniProt Q99816). The assay can be described thus: qHTS Assay for Iinhibitors of HIV-1 Budding by Blocking the Interaction of PTAP/TSG101: Hit Validation in TR assay. The settings on record: Tsg101 binding domain + Texas Red-labeled PTAP peptide, fluorescence polarization, 20 min; series mostly up to 57.5 µM. Put shortly: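 Fluorescence polarization: Tsg101 binding domain (10 uM final) with Texas Red-labelled PTAP peptide (50 nM final) in HEPES pH 7.5, 0.15 M NaCl, Tween 20, EDTA, TCEP; 20 min binding at room temperature after compound addition.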
In general terms: Quantitative high-throughput screening tests each substance at several concentrations.
For the compound `C/C(N)=C(/C#N)C(=O)CSc1ncnc2ccccc12`, the Potency entry is “inactive”.
With `CSCC(C)N1CCC(n2nccc2NC(=O)CCCc2ccccc2)CC1` (centres undefined), the Potency entry was “inactive”.
In the case of `CCN1CC=C2C(C#N)=C(N)C(C#N)(C#N)[C@H](c3cccc(OC)c3OC)[C@H]2C1`, the Potency result was “inactive”.
For `CC(=O)OCCn1c2nc(=O)[nH]c(=O)c-2nc2cc(C)c(C)cc21`, the Potency result was “inactive”.
For the compound `Cn1cc(/C=C(\C#N)C(=O)Nc2ccccc2O)c2ccccc21`, the Potency result is “inactive”.
As for `O=C(NCC1CCCO1)c1cccc2c1C(=O)c1ccc(N3CCC(Cc4ccccc4)CC3)cc1S2(=O)=O` (centres undefined), the Potency entry was “inactive”.
As for `N=c1c(S(=O)(=O)c2ccc(Br)cc2)cc2c(=O)n3ccccc3nc2n1Cc1ccccc1`, the Potency result was “inactive”.
For `CCOc1ccc(S(=O)(=O)N2CCc3cc(OC)c(OC)cc3C2)cc1` the value was “inactive”; for `O=C(Cc1nc2ccccc2[nH]c1=O)c1ccccc1`, “inactive”; for `O=C1c2cccc3c(O)ccc(c23)C(=O)N1c1ccc(Cl)cc1`, “inactive”.
As for `OCCN(CCO)c1nc(N2CCCCC2)c2nc(N(CCO)CCO)nc(N3CCCCC3)c2n1`, the Potency result is “inactive”.
For `CC(=O)N1c2ccccc2C(=O)C1N1CCCCC1` (centres undefined), the Potency entry was “inactive”.
With `CCCCn1c(=O)[nH]c2nc3cc(N)ccc3nc2c1=O` the figure was 11.6 µM (active); with `CCN(CC)c1ccc2cc(S(=O)(=O)c3ccc(C)cc3)c(=O)oc2c1`, “inactive”.
Take `CC(C)(C)c1ccc(C2C3=C(CCCC3=O)NC3=C2C(=O)c2ccccc23)cc1` (centres undefined): the Potency entry is “inactive”.
As for `Nc1cccc(N2C(=O)c3cccc4c(N)ccc(c34)C2=O)c1`, the Potency entry was “inactive”.
On to `COc1cccc2c1C(=O)c1c(O)c3c(c(O)c1C2=O)CC(O)(C(C)=O)CC3OC1CC(N(C)C)C(O)C(C)O1` (centres undefined), for which the Potency result was “inactive”.
For `COc1ccc(OC)c(NC(=O)CCN2CC(C)CC(C)C2)c1` (centres undefined), the Potency entry was “inactive”.
Regarding `Cn1cc(/C=C2\SC(=S)N(NC(=O)c3ccccc3)C2=O)c2ccccc21`, the Potency entry was “inactive”.
For `Nc1ccc2c3c(cccc13)-c1ccccc1-2`, the Potency result is “inactive”.
Regarding `CC(=O)N(/N=C1/C(=O)Nc2ccccc21)c1ccccc1`, the Potency result is “inactive”.
Take `CC1CCN(c2ccc3c(c2)S(=O)(=O)c2cccc(C(=O)NCc4cccc(F)c4)c2C3=O)CC1`: the Potency result is “inactive”.
Turning to `CCNc1ccc2noc3c2c1C(=O)c1ccccc1-3`, the Potency result was “inactive”.
For the compound `Cc1ccc(C2C=C(c3ccc(Cl)cc3)Nc3nc(NS(=O)(=O)c4ccccc4)nn32)cc1` (centres undefined), the Potency result is “inactive”.
For `CCCN1CCN(S(=O)(=O)c2cn(C)nc2C)CC1` the value was “inactive”.
With `Cc1cc(=O)c2c([nH]1)c(C)cc1[nH]c(C)c(C)c12`, the Potency entry was “inactive”.
With `Nc1ccc2nc3c(=O)n(C4CCCCC4)c(=O)[nH]c3nc2c1` the entry was “inactive”; with `COc1ccccc1N1C(=O)c2cccc3c(N(C)CCO)ccc(c23)C1=O`, “inactive”.
On to `N#CC(C#N)=C1C=C2C=C(N3CCCCC3)CCC2CC1` (centres undefined), for which the Potency result is “inactive”.
Consider `Cc1nc2nc(-c3cccs3)cn2nc1C`, for which the Potency result is “inactive”.
For the compound `COc1cc(-c2cc(-c3ccc(N)cc3)[nH]c(=O)c2C#N)cc(OC)c1OC`, the Potency entry was “inactive”.
With `O=[N+]([O-])c1ccc(-c2ccc(/C=N/Nc3nc(N4CCCC4)nc(N4CCCC4)n3)o2)cc1` the entry was “inactive”; with `CC(=O)c1cccc(-n2nnnc2SCC(=O)Nc2cc(C)on2)c1`, “inactive”.
With `O=Cc1ccc2noc(-c3ccc(F)cc3)c2c1`, the Potency entry is “inactive”.
In the case of `Oc1ccc2nnc3c(Br)cnn3c2c1`, the Potency entry is “inactive”.
For `Cn1c(=O)c2[nH]c(COc3ccccc3)nc2n(C)c1=O` the value was “inactive”.
Take `C=CCOc1ccc(C2C(C(=O)c3cccs3)=C(O)C(=O)N2c2nnc(C)s2)cc1` (centres undefined): the Potency entry is “inactive”.
Turning to `Nc1cccc2c(O)cc(S(=O)(=O)O)cc12`, the Potency result was “inactive”.
For the compound `CC1C2C(C)N(C)C(=O)N(C)C2N(C)C(=O)N1C` (centres undefined), the Potency result was “inactive”.
